GLS inh = qHTS for Inhibitors of Glutaminase (GLS); Glutaminase kidney isoform, mitochondrial (Homo sapiens), O94925; AID 624170, 2012; 410,000 tested, 0.21% active; GLS enzymatic activity, qHTS titration; Potency, µM (titrated, usually from 45.5 µM), hits mostly inhibitors
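Two-point fluorescence kinetic (t0, 30 min RT) for hKGA; glutamate detected via glutamate oxidase–HRP–Amplex Red. Substrate: 1 mM L-glutamine solution; buffer 45 mM KH2PO4, pH 8.2.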
BAZ2B block = qHTS Assay for Inhibitors of BAZ2B; Bromodomain adjacent to zinc finger domain protein 2B (Homo sapiens), Q9UIF8; AlphaScreen BAZ2B-H3K14Ac peptide displacement; Potency, µM (titrated, usually from 114 µM), hits mostly inhibitors; 360,000 tested, 4.4% active; AID 504333, 2011; note: nearly all actives have a fitted effect of over 60% in size
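Complex of BAZ2B and biotin-H3K14Ac (50 nM apiece) forms over 30 min at RT, then faces library compounds up to 110 uM for another 30 min; AlphaScreen beads added, 20 min dark incubation, luminescence read.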
HP1b chromo inh = HTS for Inhibitors of HP1-beta Chromodomain Interactions with Methylated Histone Tails | 390,000 tested, 0.56% active | Chromobox protein homolog 1 (Homo sapiens), P83916 | Potency, µM (doses to about 114 µM), usual class: inhibitors | AlphaScreen HP1-beta / biotin-H3K9me3 peptide binding | AID 540317, 2011; note: nearly all actives have a fitted effect of over 70% in size
Target sequence (P83916 whole entry, looked up): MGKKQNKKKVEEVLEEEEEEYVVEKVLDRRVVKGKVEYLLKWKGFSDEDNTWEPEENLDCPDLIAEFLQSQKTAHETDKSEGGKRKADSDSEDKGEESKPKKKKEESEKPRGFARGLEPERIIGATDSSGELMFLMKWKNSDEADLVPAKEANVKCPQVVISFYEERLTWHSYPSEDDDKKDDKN
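AlphaScreen: HP1-beta (50 nM) preformed 30 min with biotin-H3(1-18)K9me3 peptide (50 nM) in PBS pH 7.4, 0.01% Tween-20. Compound added for 30 min at RT, then streptavidin donor/nickel chelate acceptor beads (10 ug/mL) for 30 min.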
JMJD2A Tudor = qHTS Assay for Inhibitors of JMJD2A-Tudor Domain; AlphaScreen JMJD2A-Tudor / H3K4me3 peptide binding; 390,000 tested, 4.4% active; Lysine-specific demethylase 4A (Homo sapiens), O75164; Potency, µM (doses to about 114 µM), actives largely listed as inhibitors; note: nearly all actives have a fitted effect of over 50% in size
G9a block = qHTS Assay for Inhibitors of Histone Lysine Methyltransferase G9a | Histone-lysine N-methyltransferase EHMT2 (Homo sapiens), Q96KQ7 | G9a H3K9 monomethylation, AlphaScreen, 2 h | Potency, µM (top dose mostly 102 µM), usual class: inhibitors | 350,000 tested, 8.8% active; note: nearly all actives have a fitted effect of over 75% in size
Target sequence (Q96KQ7 913-1193 limits assumed): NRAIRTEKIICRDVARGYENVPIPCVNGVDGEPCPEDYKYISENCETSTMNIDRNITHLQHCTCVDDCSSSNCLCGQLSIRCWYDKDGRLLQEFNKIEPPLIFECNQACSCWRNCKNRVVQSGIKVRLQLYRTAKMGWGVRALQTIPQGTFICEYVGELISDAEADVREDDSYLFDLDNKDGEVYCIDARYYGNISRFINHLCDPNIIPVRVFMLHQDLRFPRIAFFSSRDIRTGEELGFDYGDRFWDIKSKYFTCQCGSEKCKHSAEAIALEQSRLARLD
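G9a (20 nM) was preincubated 15 min with compound, then reacted 2 h at room temperature with 500 nM biotin-H3K9 peptide and 20 µM SAM. Monomethyl-H3K9 detected by AlphaScreen using anti-H3K9me1 antibody.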
A number is an active result; - = inactive; ? = inconclusive; . = no result given; ! = not active in a repeat; [ ] = remark or other dose. Most compounds without a hit are left out; they make up all but 10% or so of the library. Calls come from the whole dose curve; as a rule, active = well fitted curve in the direction sought with a large enough effect; inconclusive = small, poorly fitted or top-dose-only effect, or another doubt; inactive = no such curve, though single readings can be large; an effect the other way counts as inactive or inconclusive.

SMILES	GLS inh	BAZ2B block	HP1b chromo inh	JMJD2A Tudor	G9a block
CN(CC(=O)Nc1ccc(Cl)c(C(F)(F)F)c1)C(=O)Cn1cc([N+](=O)[O-])ccc1=O	-	-	-	-	6.3µM
FC(F)(F)c1ccccc1NC(=S)Nc1cccc2cnccc12	-	?	?	-	35.5µM
Cc1nn(-c2cccc(Cl)c2)c2nc(-c3ccco3)cc(C(=O)O)c12	?	?	-	-	10µM
Cn1cc(-c2nc3cncnc3n(Cc3ccccc3Cl)c2=O)c2ccccc21	.	.	.	.	-[0.501 µM]
Cc1ccc(CSCC(=O)Nc2ccc(N3CCOCC3)cc2N2CCOCC2)cc1	-	-	-	-	28µM
COc1ccccc1CN1CCCC(C(=O)N2CCCCC2)C1 (centres undefined)	-	45µM	71µM	1.8µM	18µM
Cc1ccc(-c2ccc(CCC(=O)O)n2CC(=O)O)cc1	?	?	-	?	-[12.7 µM]
O=C(CCN(CCO)Cc1ccccc1)Nc1ccc(Br)cc1	-	-	-	-	-
Cc1cc(C)c2sc(N(CCCN(C)C)C(=O)c3ccc(S(=O)(=O)N4CCc5ccccc5C4)cc3)nc2c1	.	-	.	.	22µM
COC(=O)C1CCN(S(=O)(=O)CCNC(=O)c2cccc(OC)c2)CC1	-	-	-	-	35µM
Cc1ccc(C(C)C)c(OCCCNCc2cccnc2)c1	-	-	-	-	50µM
Cc1ccccc1NC(=O)CSc1nc2nccnc2c(=O)n1CCc1c[nH]c2ccccc12	-	-	-	-	-
CCCOc1ccc(C(=O)Nc2cc3c(cc2N2CCOCC2)n(C)c(=O)n3C)cc1	-	-	-	-	-
Nc1c(-c2nc(-c3ccccc3Cl)no2)nnn1-c1ccccc1F	-	-	-	-	-
OCC1O[C@H](O[C@H]2C(O)C(O)C(O)O[C@@H]2CO)C(O)C(O)C1O (some centres undefined)	-	.	.	.	-[12.7 µM]
CCOC(=O)c1cc(C#N)c(SCC(=O)Nc2ccc(C(C)=O)cc2)[nH]c1=O	-	-	-	-	?
CCOC(=O)Nc1c(C(=O)OC)[nH]c2cc(OC)ccc12	-	-	-	-	-
COC(=O)c1ccc(C)c(NC(=O)CCSc2ccc(C)cc2)c1	-	-	-	-	-
Cc1cc(NC(=O)CS(=O)(=O)c2ccc(Cl)cc2)no1	-	-	-	79.4µM	-
Cc1ccc(NC(=O)c2cc(S(=O)(=O)N3CCOCC3)c(Cl)cc2Cl)cc1	-	-	-	-	-
CCN(CC)C(=O)c1ccc(Oc2ccc([N+](=O)[O-])cc2Cl)cc1	-	-	-	-	?
COc1ccc(N/N=C(/C#N)S(=O)(=O)C(C)(C)C)cc1	-	-	-	-	50µM
Nc1cc(-c2ccc(Cl)cc2)nn1S(=O)(=O)c1cccc2nsnc12	-	?	-	45µM	40µM
COc1cc2c(cc1OC)-c1cc(NC3CCCCC3)nc(=O)n1CC2	-	-	-	-	?
CCn1c(=O)n(CC)c2cc(N3CCCC3)c(NC(=O)c3ccc(C)c([N+](=O)[O-])c3)cc21	-	-	-	?	8.9µM
SMILES	GLS inh	BAZ2B block	HP1b chromo inh	JMJD2A Tudor	G9a block
Cc1csc(NC(=O)c2nc3nccc(C)n3n2)n1	?	-	-	?	50µM
Clc1ccc2ccc3cccnc3c2n1	-	-	-	-	-
COc1ccc(Nc2c([N+](=O)[O-])ccc3c2=NC2(CCCCC2)N=3)cc1	-	7.08µM	8.91µM	15.8µM	10µM
CC1(C(=O)NS(=O)(=O)C2CC2)CCCN(C(=O)c2cccs2)C1 (centres undefined)	-	.	.	.	.
CCn1c(=O)c(C(=O)CN2CCCc3ccccc32)c(N)n(Cc2ccccc2)c1=O	?	?	?	35.5µM	-
c1ccc(CN2CCN(c3ncccn3)CC2)cc1	-	?	-	4.5µM	25µM
CCCCNCC#CCOc1cc(C)ccc1C(C)C	-	?	-	22µM	.
COc1ccc(N2CCN(S(=O)(=O)CCNC(=O)COc3ccccc3F)CC2)cc1	-	-	-	-	?
O=C(CCc1nc2cccnc2n1Cc1cccs1)Nc1cccc(Cl)c1	-	-	-	-	-
CC1OC(OC2C(CO)OC(OC3C(CO)OC(O)C(O)C3O)C(O)C2O)C(O)C(O)C1NC1C=C(CO)C(O)C(O)C1O (centres undefined)	.	.	.	.	-[2.33 µM]
C1CNCCNCCCNCCNC1	.	-	.	.	-
CC1(C(=O)O)CCN1C(=O)c1cccc(C(F)(F)F)c1 (centres undefined)	-	.	.	.	.
COc1ccc(N/N=C/c2c(C(=O)O)ccc3ccccc23)cc1	-	-	-	-	-[12.7 µM]
O=C(Nc1ccc2c(c1)OCCO2)N1CCN(c2ccc(F)cc2)CC1	-	?	-	-	-
COc1ccc(C(=O)/C=C/c2cn(CC(O)CN3CCCCCC3)c3ccccc23)cc1OC (centres undefined)	-	28µM	-	?	?
CCOC(=O)CSc1nc2c(sc(=S)n2-c2ccc(CC)cc2)c(=O)[nH]1	-	-	-	-	?
COc1ccc(N2CCN(C(=O)CN(C)S(=O)(=O)c3cccs3)CC2)cc1	-	-	-	-	50µM!
N#C/C(=C\c1ccccc1C(=O)O)c1nc2ccccc2[nH]1	-	-	-	-	-[2.33 µM]
COc1ccc2[nH]c(C(=O)O)c(NS(=O)(=O)c3ccc(C)cc3C)c2c1	-	-	-	-	40µM
Cc1ccc(OCC(=O)N2N=C(c3ccncc3)CC2(O)C(F)(F)F)cc1C (centres undefined)	-	-	-	-	-
CCOC(=O)c1ccc(-n2c(=S)sc3c(=O)[nH]c(C)nc32)cc1	-	-	-	?	1.78µM
Cc1ccc(S(=O)(=O)/C=C/C#N)cc1	.	.	.	.	1.6µM
CC(COc1ccc(/C=C/c2ccccc2)cc1)[N+](C)(C)C (centres undefined)	-	-	-	-	4µM
COc1ccc(CN2CCN(C(=O)c3cccc4ccccc34)CC2)cc1Br	-	50µM	-	18µM	28µM
CCN1C(=O)/C(=C/C=C2/Sc3ccccc3N2CCO)SC1=S	-	-	-	-	44.7µM
CCOC(=O)C1CCN(C(=O)CC(C)c2ccccc2)CC1 (centres undefined)	-	-	?	28µM	-
CC(=O)Oc1ccc(C(=O)[C@H]2[C@H]3C(=O)N(c4ccccc4)C(=O)[C@H]3[C@@H]3C=CC=NN32)cc1	-	-	-	-	4.5µM
CCn1cc(S(=O)(=O)NCCc2ccc(OC)c(OC)c2)cn1	-	-	-	-	-

Assay outcomes (PubChem BioAssay)
